Compounds without any hit were thinned out: in the full panel of roughly 83,000, 20% have a hit.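 Each cell line was grown in a 96-well plate and treated with one concentration of compound for 48 hours. Values below 10 were considered active.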 Values without a mark were called inactive. Activity calls are given as the source filed them.
Assays:
Assay in all cases: NCI-60 one-dose screen, 48 h (100 = growth as untreated, 0 = no growth, -100 = all killed)
Details in all cases: 10 µM unless noted
T-47D breast = test system: T-47D breast
BT-549 breast = test system: BT-549 breast
SW-620 colon = test system: SW-620 colon
MCF7 breast = test system: MCF7 breast
HCT-116 colon = test system: HCT-116 colon
HCC-2998 colon = test system: HCC-2998 colon
KM12 colon = test system: KM12 colon

| SMILES | growth (T-47D breast) | growth (BT-549 breast) | growth (SW-620 colon) | growth (MCF7 breast) | growth (HCT-116 colon) | growth (HCC-2998 colon) | growth (KM12 colon) |
| --- | --- | --- | --- | --- | --- | --- | --- |
| COC(=O)CCC(=O)C(=O)OC | 61.3% [10 mM] | -12.2% [10 mM] (active) | 29.9% [10 mM] | 49.8% [10 mM] | 9.17% [10 mM] (active) | -38.5% [10 mM] (active) | 2.17% [10 mM] (active) |
| Cn1ccc2c3c(ccc21)CC3=O | 105% | 106% | 108% | 107% | 101% | – | 112% |
| C=CC(=O)NCc1ccc(Nc2nccc(-c3ccc(N4CCCC4)c(C#N)c3)n2)cc1 | 71% | -10.3% (active) | 43.9% | 14.3% | 22.2% | 71.3% | 35.2% |
| O=C(O)c1ccc(-n2cc(/C=N/Nc3ccc(F)cc3)c(-c3cc4ccccc4oc3=O)n2)cc1 | 63.7% | 80% | 64.5% | 66.1% | 56.5% | 88.3% | 77.7% |
| Cc1ccc2c3c(c(=O)[nH]c2c1)C1(C(C#N)=C(N)O3)c2cc(Br)ccc2-c2ccc(Br)cc21 | -29.6% (active) | 61.8% | -36.5% (active) | -42.6% (active) | 10% | -4.73% (active) | 6.52% (active) |
| S=C(Nc1ccc(-c2nc(N3CCOCC3)c3cccn3n2)cc1)Nc1cccnc1 | -4.82% (active) | 32.8% | – | 20.4% | 17.3% | 32.9% | 28.1% |
| CCCC(=O)NC(c1ccc2c(c1)OCO2)c1ccc2cccnc2c1O (stereo not given) | 19.8% | 34.6% | 25.7% | 5.86% (active) | 11.8% | 38% | 30.6% |
| CC(=O)Nc1nc2ccc(NS(=O)(=O)c3cccc4c(N(C)C)cccc34)cc2[nH]1 | 74.3% | 61.3% | 38.7% | 22.4% | 62.2% | 83.3% | 55.1% |
| CCn1cc(C(=O)N/N=C/c2cccs2)c(=O)c2cc(F)c(N3CCNC(C)C3)c(F)c21 (stereo not given) | 77.8% | 61.6% | -16.8% (active) | -77.4% (active) | 94.5% | 28.6% | 83.5% |
| CC(C)=CCC[C@](C)(O)[C@H]1CC[C@]2(C)[C@@H]1CC[C@@H]1[C@@]3(C)Cc4nccnc4C(C)(C)[C@@H]3CC[C@]12C | 51.5% | 74.8% | 71.1% | -59.3% (active) | 46.9% | 79.4% | 75% |
| CCC(C)N(c1ccc(Cl)cc1)c1nc(-c2ccc(Br)cc2)cs1 (stereo not given) | 78.7% | 121% | 95.5% | – | 91% | 108% | 91.5% |
| COc1cc(/C=C/C(=O)c2cccc(Nc3nc(Nc4ccccc4)nc(Nc4ccccc4)n3)c2)cc(OC)c1OC | 42.2% | 64.2% | 35.4% | 22.9% | 15.1% | 16.7% | 52.7% |
| CCOC(=O)c1cc(C(=O)c2cc(OC)c(OC)c(OC)c2)n2ccc(-c3ccncc3)cc12 | 84.1% | 90.6% | 105% | 107% | 76.3% | 115% | 100% |
| Nc1c(C(=O)Nc2ccccc2Cl)sc2nc3c(cc12)C(O)CCC3 (stereo not given) | 38.6% | 52.1% | 49.3% | 24.4% | – | 64.3% | 31.9% |
| CN1C(=O)N(C)C2Nn3c(s/c(=C\c4ccc(C(F)(F)F)cc4)c3=O)=NC21 (stereo not given) | 107% | 113% | 101% | 92% | 107% | 113% | 99.7% |
| CCOC(=O)c1c(NC(=O)c2ccc(C(C)C)cc2)sc2c(CN(C)C)c(O)ccc12 | 61% | 89.7% | -58.6% (active) | 15.2% | 4.82% (active) | -55.8% (active) | 1.36% (active) |
| COc1ccc(-c2nc(/C=C3\SC(=NCc4ccccc4)NC3=O)c3ccccn23)cc1 | -67% (active) | -92.9% (active) | -55.5% (active) | -62.2% (active) | -97.2% (active) | – | -78% (active) |
| Cc1cc(N)c2cc(NC(=O)/C=C\c3ccccc3Cl)ccc2n1 | -58.1% (active) | -72.8% (active) | -91.2% (active) | -82.4% (active) | -73% (active) | – | -83.8% (active) |
